Screens: PubChem BioAssay, National Center for Advancing Translational Sciences (NCATS)
Most compounds without a hit are left out; they make up all but 14% or so of the library.
Pf growth 96h: P. falciparum growth inhibition at 96 hours; P. falciparum luciferase reporter growth, 96 h; Potency, µM (doses to about 28.7 µM), for the others: at the top dose activity change, negative = inhibition, actives largely listed as inhibitors; 320,000 compounds, 6.9% hits; AID 504834; further: potency means the concentration at half of the fitted maximal effect
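Cell-based qHTS: luciferase-tagged P. falciparum in erythrocytes (2% hematocrit, 0.05% parasitemia final) incubated with compounds for 96 hours, 37 C, 5% CO2; luciferase detection reagent then added and luminescence measured.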
Pf growth 48h: inhibits P. falciparum growth in the first generation, 48 h. P. falciparum luciferase growth in erythrocytes, 48 h. Potency, µM (top dose mostly 28.7 µM), for the others: at the top dose activity change, negative = inhibition, actives largely listed as inhibitors. 310,000 compounds, 5.9% hits. AID 504832; further: potency means the concentration at half of the fitted maximal effect
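Parasite viability was followed by luminescence of a genomically integrated firefly luciferase. Cultures held 0.1% parasitemia at 2% hematocrit (final), incubated under 5% CO2 at 37 C.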
Sm TGR inh: S. mansoni TGR enzyme inhibition; 360,000 compounds, 3% hits; purified TGR, DTNB reduction, TNB absorbance 405 nm; Q962Y6; Potency, µM (doses to about 114 µM), for inactives: at the top dose activity change, negative = inhibition, hits mostly inhibitors; further: potency means the concentration at half of the fitted maximal effect; nearly all actives have a fitted effect of over 60% in size
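TGR 20 nM + NADPH 100 uM (dispensed conc.), cpd preinc 15 min RT; start with NADPH (500 uM addition) then DTNB (15 mM addition). Kinetic TNB absorbance, 405 nm filter. Four-parameter Hill fit across titration.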
FBPA Giardia inh: inhibitors of Giardia lamblia fructose-1,6-bisphosphate aldolase. A8B2U2. Potency, µM (top dose mostly 59.6 µM), for inactives: at the highest dose activity, negative = inhibition, actives largely listed as inhibitors. 290,000 compounds, 0.71% hits. AID 2451. purified Giardia FBPA; further: potency means the concentration at half of the fitted maximal effect; nearly all actives have a fitted effect of over 55% in size
Target sequence (A8B2U2 whole entry, looked up): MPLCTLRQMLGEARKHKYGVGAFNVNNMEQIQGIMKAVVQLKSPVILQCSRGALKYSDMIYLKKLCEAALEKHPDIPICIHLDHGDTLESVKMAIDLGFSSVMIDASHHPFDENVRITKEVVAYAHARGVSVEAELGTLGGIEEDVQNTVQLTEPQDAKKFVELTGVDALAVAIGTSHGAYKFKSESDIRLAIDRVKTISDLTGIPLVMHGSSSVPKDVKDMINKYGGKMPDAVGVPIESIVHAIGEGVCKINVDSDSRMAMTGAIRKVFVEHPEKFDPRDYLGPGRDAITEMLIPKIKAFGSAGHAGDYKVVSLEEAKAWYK
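Giardia FBPA (40 nM reagent) was preincubated 10 min at RT with compound (up to 57.5 uM final), then substrate plus GAPDH/TPI/NAD/arsenate coupling system with diaphorase/resazurin was added; resorufin fluorescence (525/598 nm) was read after 20 min.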
HCMV antiviral: human cytomegalovirus inhibition; HFF cells, HCMV-luciferase reporter, 72 h; hits give low values; activity change, negative = inhibition, % at 57.5 µM; 410,000 compounds, 4.5% hits; AID 1259415; in the data active means activity change below about -60%; inconclusive means no clear call, values can overlap the other calls; inactive means above about -39%
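Human foreskin fibroblasts infected with luciferase-reporter HCMV at MOI 1 PFU/cell, compounds at two doses. Luciferase measured 72 h post infection; normalized to buffer-only basal and Salinomycin (10uM) controls.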
Numbers without * were called inactive; ? = inconclusive; nt = no result given; [ ] = dose if it differs, or a comment. Unless noted, the call rests on the fitted dose curve; in most records, active means well fitted curve in the direction sought with a large enough effect; inconclusive means small, poorly fitted or top-dose-only effect, or another doubt; inactive means no such curve, though single readings can be large; an effect the other way counts as inactive or inconclusive. On the % scale 0 is the no-effect control and ±100 the full control effect.

SMILES	Pf growth 96h	Pf growth 48h	Sm TGR inh	FBPA Giardia inh	HCMV antiviral
CCN=C1S/C(=C/c2ccc(-c3ccc(F)cc3)o2)C(=O)N1CC	14%	?	45µM*	0%	nt
COC(=O)C1=CN(c2ccc3c(c2)OCO3)C(N)=C(C#N)C1c1ccc(-c2ccccc2)cc1 (centres undefined)	nt	nt	nt	nt	-16
COc1ccc(C(C(=O)NC2CCCC2)N(Cc2cccnc2)C(=O)Cc2cccs2)c(OC)c1 (centres undefined)	?	-15%	-6%	9%	39
OCCN1CN(c2ccccc2)C(=S)N(c2ccccc2)C1	nt	nt	nt	nt	38
COC(=O)c1sc(=S)n(-c2ccccc2OC)c1N	?	34%	7%	10%	-4
O=C1CSC(=S)N1c1cccc(F)c1	10µM*	27%	10%	5%	95
CCOc1ccc(-c2cc(C(=O)O)c3ccccc3n2)c(OCC)c1	?	-5%	-6%	-20%	?
CCOC(=O)C(=CNNc1c(C)csc1C(=O)OC)C(=O)OCC	0%	-26%	56µM*	-2%	-10
CCCOc1cccc(C2C(C(=O)c3cc4ccccc4o3)=C(O)C(=O)N2c2cc(C)on2)c1 (centres undefined)	3.7µM*	?	0%	nt	-34
Cc1onc(-c2c(F)cccc2Cl)c1C(=O)ONC(=O)c1ccco1	8%	6%	13µM*	2%	15
CCOc1ccc(NC(=O)c2cccc(-n3cccc3)c2)cc1S(=O)(=O)N1CCOCC1	-52%	?	-8%	nt	-6
CCOc1cc(NC(=S)NCc2ccccc2)c(OCC)cc1NC(=O)C(C)C	?	-28%	-15%	-8%	-17
CCCNC(=O)OC[C@@H]1O[C@H](CCO/N=C2\c3cc(OC)ccc3O[C@H](c3cccc(OC)c3)[C@H]2O)C=C[C@@H]1Oc1ccc(OC)cc1	nt	nt	nt	1%[12.9 µM]	nt
Cc1nc2c(-c3ccccc3)c(C)nn2c(C)c1CCC(=O)NC(C)CCc1ccco1 (centres undefined)	10µM*	nt	-1%	3%	-6
Cc1cccc(N(Cc2ccccc2F)S(C)(=O)=O)c1	9.3µM*	-18%	26%	-2%	35
O=C(O)CCn1c(SCCOc2ccccc2)nc2ccccc21	12µM*	17%	4%	7%	-16
Cc1nc2sc3c(NCc4ccco4)ncnc3c2c2c1COC(C)(C)C2	12µM*	6.6µM*	?	-1%	-35
O=C(Nc1ccc(Oc2cccnc2)cc1)C1CCN(Cc2cccc(Cl)c2)CC1	-7%	?	4%	1%	-79*
O=C(CCl)NC(Cc1ccccc1)c1ccccc1 (centres undefined)	10µM*	?	22µM*	-1%	-22
CCCN1CCc2c(sc3nc(SCC)n(-c4ccccc4)c(=O)c23)C1	0.26µM*	1.3µM*	-28%	-12%	nt
C/C(=N\NC(=O)C1CC1c1ccccc1)c1cccc([N+](=O)[O-])c1 (centres undefined)	8.3µM*	-3%	0%	1%	-28
Cc1nc(-c2ccccn2)nc(N(C)c2ccccc2)c1Cl	1.2µM*	1.7µM*	-5%	15%	-61*
Cc1ccc(S(=O)(=O)Cn2nnnc2C(C(C)C)N2CCN(c3nc4ccccc4s3)CC2)cc1 (centres undefined)	?	4.7µM*	-4%	3%	-12
Cc1cc(C)c(C(=O)c2ccc(C(=O)N(C(C)C)C(C)C)cc2)c(C)c1	?	nt	-2%	1%	-11
O=C(CSc1ccc(-c2ccco2)nn1)Nc1ccc(F)cc1F	-3%	1%	?	nt	-20
CC(C(=O)NCCc1ccc(Cl)cc1)n1c(=O)c2cccn2c2cccnc21 (centres undefined)	13%	1%	-2%	8%	0
CC(=O)Nc1ccc2c(c1)CCCC2	43%	26%	-3%	-1%	18
CN(C1=C(N2CCCCC2)C(=O)c2ccccc2C1=O)c1ccccc1	nt	8.3µM*	?	?	-20
CN(C)c1nc(NCc2ccccc2)nc(N/N=C/c2ccccc2F)n1	28%	?	-5%[57.1 µM]	-6%	nt
